Experimental data from PubChem BioAssay AID743373 (National Center for Advancing Translational Sciences (NCATS), 2014).
Results filed as inconclusive are left out. Activity calls are given as the source filed them. The call rests on the fitted dose curve; in most records, active means well fitted inhibition curve with a large enough effect; inconclusive means small, poorly fitted or top-dose-only effect; inactive means flat fitted curve, though single readings scatter.

Target: Galactokinase (Homo sapiens) (UniProt P51570)
Test: qHTS for Inhibitors of Human Galactokinase (GALK): Confirmation Assay for SAR round 4
Details: recombinant GALK, ADP-Glo luminescence, 1 h
Source text: Inherited deficiency of galactose-1-phosphate uridyltransferase (GALT) can result in a potentially lethal disorder called Classic Galactosemia (OMIM 230400). Several lines of evidence indicate that an elevated level of galactose-1-phosphate (gal-1-p), the product of galactokinase (GALK), is a major, if not sole, pathogenic mechanism in patients with classic galactosemia. Therefore, finding inhibitors of GALK is a potential novel therapy for this inherent metabolic disease and is the long term goal of this project. Active compounds observed in the qHTS GALK assay (AID: 1868) were cherry picked and re-screened for validation. GALK (provided by Kent Lai) was assayed using ATP and D-(+)-Galactose (Sigma-Aldrich cat# G0750) as substrates. Promega ADP-Glo technology was used to detect the ADP product formed after the kinase reaction. […]
Two uL/well of ATP-buffer solution (35 uM ATP, 20mM HEPES pH8.0, 5 mM MgCl2, 60 mM NaCl, 1 mM DTT, 0.01% BSA final concentration) was dispensed into 1536-well, assay plates (Greiner, solid white medium-binding plates) with Aurora Discovery BioRAPTR Flying Reagent Dispenser (FRD; Beckton-Dickenson). […] Luminescence was detected with the ViewLux plate reader (Perkin Elmer, Waltham, MA) using a 1 sec exposure time and 2x binning.

Sequence of Galactokinase (Homo sapiens) (P51570 whole entry, looked up): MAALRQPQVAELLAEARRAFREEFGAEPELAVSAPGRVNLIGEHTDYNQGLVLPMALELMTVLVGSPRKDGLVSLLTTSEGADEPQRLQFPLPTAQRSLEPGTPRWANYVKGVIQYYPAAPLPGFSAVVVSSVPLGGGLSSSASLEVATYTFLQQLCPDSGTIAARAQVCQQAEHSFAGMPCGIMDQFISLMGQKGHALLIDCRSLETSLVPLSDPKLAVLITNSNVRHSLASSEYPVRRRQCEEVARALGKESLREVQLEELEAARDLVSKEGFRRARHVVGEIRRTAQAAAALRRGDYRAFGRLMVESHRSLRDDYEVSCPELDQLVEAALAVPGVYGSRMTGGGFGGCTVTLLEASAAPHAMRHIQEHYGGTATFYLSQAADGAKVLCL

SMILES	Potency
CC1=C(C(=O)Nc2nncs2)C(c2nn(C)cc2Cl)N=C(Nc2nc3ccccc3o2)N1 (configuration not stated)	6.85 µM (active)
Cn1cc(Br)c(C2N=C(Nc3nc4ccccc4o3)NC3=C2C(=O)CCC3)n1 (configuration not stated)	4.32 µM (active)
